Data as given in PubChem BioAssay (NCI).
The panel holds about 83,000 compounds, 20% with a hit somewhere; the sample as a whole holds those more often.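 Cell lines were cultured in 96-well plates, exposed to a single compound concentration, and assessed for percent growth 48 hours later.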 The source made the active and inactive calls. Rule for the calls: active = growth percent below 10; inactive = the rest.

Columns and labels:
Assay in all cases: NCI-60 one-dose screen, 48 h (100 = growth as untreated, 0 = no growth, -100 = all killed)
Settings in all cases: 10 µM unless noted
NCI/ADR-RES ovarian = system: NCI/ADR-RES ovarian
T-47D breast = system: T-47D breast
BT-549 breast = system: BT-549 breast
MDA-MB-435 melanoma = system: MDA-MB-435 melanoma
SW-620 colon = system: SW-620 colon
MCF7 breast = system: MCF7 breast
HCT-116 colon = system: HCT-116 colon
HCC-2998 colon = system: HCC-2998 colon
KM12 colon = system: KM12 colon

Measured: growth

COc1cc2c(cc1OCCCCCn1c(-c3ccco3)nc3ccccc31)N=C[C@@H]1CCCN1C2=O
inactive: NCI/ADR-RES ovarian 11.2% | T-47D breast 27.8% | BT-549 breast 18% | SW-620 colon 15% | MCF7 breast 13.4% | HCT-116 colon 14.5%
active: MDA-MB-435 melanoma -48.1% | HCC-2998 colon -22.3% | KM12 colon 2.44%

C/C(Cc1ccc(Cl)cc1)=C(\c1ccc(OCCN2CCOCC2)cc1)c1ccc(OC(=O)Cc2ccccc2)cc1
inactive: NCI/ADR-RES ovarian 98.7% | T-47D breast 66% | BT-549 breast 96.9% | MDA-MB-435 melanoma 98.6% | SW-620 colon 96.5% | MCF7 breast 69.4% | HCT-116 colon 86.1% | HCC-2998 colon 91.3% | KM12 colon 98%

CCC(=O)Nc1ccc(Cl)c(Cl)c1
inactive: NCI/ADR-RES ovarian 102% | T-47D breast 87.3% | BT-549 breast 113% | MDA-MB-435 melanoma 107% | SW-620 colon 101% | MCF7 breast 93.1% | HCT-116 colon 99.1% | HCC-2998 colon 93.9% | KM12 colon 99.9%

C[C@]12CCc3sc(NCCc4ccccc4)nc3C1=CC[C@@H]1[C@@H]2CC[C@]2(C)C(=O)CC[C@@H]12
inactive: NCI/ADR-RES ovarian 70.2% | T-47D breast 75.2% | BT-549 breast 60.4% | MDA-MB-435 melanoma 58.1% | SW-620 colon 35.3% | MCF7 breast 20.4% | HCT-116 colon 21.2% | HCC-2998 colon 106% | KM12 colon 74.7%

O=C(O)C(Cl)(Cl)C(F)(F)F
inactive: NCI/ADR-RES ovarian 102% | T-47D breast 106% | BT-549 breast 96.9% | MDA-MB-435 melanoma 97.7% | SW-620 colon 94.7% | MCF7 breast 99.6% | HCT-116 colon 105% | HCC-2998 colon 99.9% | KM12 colon 102%

CC(=O)OC[C@]1(C)C=C2C(=O)[C@](C)(O)C3(CC3)C(C)=C2[C@H]1O
inactive: KM12 colon 10.4%
active: NCI/ADR-RES ovarian -18.7% | T-47D breast -8.92% | BT-549 breast -42.4% | MDA-MB-435 melanoma -24.1% | SW-620 colon 0.025% | MCF7 breast 1.05% | HCT-116 colon 0.12% | HCC-2998 colon -59.8%

CC(C)CCC1(CCCl)C(=O)NC(=O)NC1=O
inactive: NCI/ADR-RES ovarian 102% | T-47D breast 105% | BT-549 breast 102% | MDA-MB-435 melanoma 97% | SW-620 colon 98.9% | MCF7 breast 96.4% | HCT-116 colon 100% | HCC-2998 colon 107% | KM12 colon 108%

N#CC1(c2ccccc2)CCN(Cc2ccccc2)CC1
inactive: NCI/ADR-RES ovarian 99.7% | T-47D breast 100% | BT-549 breast 102% | MDA-MB-435 melanoma 95.2% | SW-620 colon 101% | MCF7 breast 110% | HCT-116 colon 104% | HCC-2998 colon 113% | KM12 colon 99.7%

COc1ccc(C2=CC(c3ccc(OC)c(OC)c3)c3c(c4ccccc4oc3=O)O2)cc1OC (stereo unspecified)
active: BT-549 breast -4.49% | MDA-MB-435 melanoma -72.9%
inactive: NCI/ADR-RES ovarian 29% | T-47D breast 35% | SW-620 colon 18.5% | MCF7 breast 11.8% | HCT-116 colon 24.2% | HCC-2998 colon 31.4% | KM12 colon 16.2%

COC(=O)[C@@H](C)C[C@H](Cc1ccc2ccccc2c1)NC(=O)c1csc([C@@H](C[C@H](C(C)C)N(C)C(=O)[C@@H](NC(=O)[C@H]2CCCCN2C)C(C)C)OC(C)=O)n1
inactive: NCI/ADR-RES ovarian 60.3% | T-47D breast 72.9% | MDA-MB-435 melanoma 19.7% | SW-620 colon 51.2% | MCF7 breast 17% | HCT-116 colon 51.4% | HCC-2998 colon 52.8% | KM12 colon 36.2%
active: BT-549 breast -22.3%

COc1cc(/C=C\c2cc(OC)c(OC)c(OC)c2)cc(N/C=C\C(=O)c2cc(OC)c(OC)c(OC)c2)c1OC
active: T-47D breast -3% | MDA-MB-435 melanoma -37.3%
inactive: NCI/ADR-RES ovarian 19.5% | BT-549 breast 43.9% | SW-620 colon 28.2% | MCF7 breast 15.1% | HCT-116 colon 17.8% | HCC-2998 colon 53.6% | KM12 colon 21.8%

CC12CC=CCC1CCC1C2CCC2(C)C(c3ccc(=O)oc3)CCC12O (stereo unspecified)
active: NCI/ADR-RES ovarian -41.1% | T-47D breast -4.1% | BT-549 breast -65.4% | MDA-MB-435 melanoma -89.1% | SW-620 colon -58.9% | MCF7 breast -21.6% | HCT-116 colon -67.1% | HCC-2998 colon -10.9% | KM12 colon -49.5%

CC[C@H](C)[C@H](NC(=O)[C@H]1CCCCN1C)C(=O)N(C)[C@H](C[C@@H](OC(C)=O)c1nc(C(=O)N[C@@H](Cc2ccccc2)C[C@H](C)C(=O)OC)cs1)C(C)C
active: NCI/ADR-RES ovarian -4.28% | BT-549 breast -35.7% | MDA-MB-435 melanoma -35.3% | HCT-116 colon 4.25% | KM12 colon 2.43%
inactive: T-47D breast 81% | SW-620 colon 45.4% | MCF7 breast 12.9% | HCC-2998 colon 10.8%

Cc1ccc(S(=O)(=O)C(Cl)(Cl)Cl)cc1
inactive: NCI/ADR-RES ovarian 89.1% | T-47D breast 78.4% | BT-549 breast 92.1% | MDA-MB-435 melanoma 97.1% | SW-620 colon 99.3% | MCF7 breast 98.6% | HCT-116 colon 87.3% | HCC-2998 colon 107% | KM12 colon 101%

N#CC1C(C#N)C2CCC1C1C2N1c1ccccc1 (stereo unspecified)
inactive: NCI/ADR-RES ovarian 111% | T-47D breast 108% | BT-549 breast 98.1% | MDA-MB-435 melanoma 107% | SW-620 colon 100% | MCF7 breast 101% | HCT-116 colon 95.1% | HCC-2998 colon 102% | KM12 colon 102%

c1cnc2[nH]cc(-c3csc(-c4cn(CCCCN5CCOCC5)c5ccccc45)n3)c2c1
inactive: NCI/ADR-RES ovarian 69.4% | T-47D breast 36.1% | BT-549 breast 79.6% | MDA-MB-435 melanoma 24.4% | SW-620 colon 18.1% | MCF7 breast 25.1% | HCT-116 colon 40.3% | HCC-2998 colon 56.9% | KM12 colon 24.1%

CC1=C(O)[C@@](C)(CCCCC[C@H](C)CCCCc2ccc(O)cc2)OOC1=O
inactive: NCI/ADR-RES ovarian 88.5% | T-47D breast 89% | BT-549 breast 97.4% | MDA-MB-435 melanoma 82.6% | SW-620 colon 109% | MCF7 breast 98.8% | HCT-116 colon 88.6% | HCC-2998 colon 115% | KM12 colon 90.1%

O=C1C=C2C(=CCOC2O)O1 (stereo unspecified)
inactive: T-47D breast 13.7% | BT-549 breast 52.8% | MCF7 breast 13.3% | HCC-2998 colon 93.3% | KM12 colon 20.5%
active: NCI/ADR-RES ovarian 0.601% | MDA-MB-435 melanoma 5.62% | SW-620 colon -47.3% | HCT-116 colon -69.5%

O=C1CN=C(c2ccc(Cl)cc2)c2sccc2N1
inactive: NCI/ADR-RES ovarian 109% | T-47D breast 95.3% | BT-549 breast 103% | MDA-MB-435 melanoma 109% | SW-620 colon 110% | MCF7 breast 96.5% | HCT-116 colon 101% | HCC-2998 colon 116% | KM12 colon 103%

O=[N+]([O-])CC(c1ccccc1Cl)c1c(-c2ccccc2)[nH]c2ccccc12 (stereo unspecified)
active: MDA-MB-435 melanoma -9.48%
inactive: NCI/ADR-RES ovarian 25.5% | T-47D breast 22.1% | BT-549 breast 37.3% | SW-620 colon 25.2% | MCF7 breast 21.8% | HCT-116 colon 20.3% | HCC-2998 colon 71.3% | KM12 colon 26.8%

COc1cc2c(=O)n(C3CCCCCCC3)c3c4cc[nH]c4ncc3c2cc1OC
inactive: NCI/ADR-RES ovarian 40.5% | T-47D breast 39.5% | BT-549 breast 44.6% | MDA-MB-435 melanoma 57.9% | SW-620 colon 56.8% | MCF7 breast 39.1% | HCT-116 colon 31.5% | HCC-2998 colon 96.2% | KM12 colon 19.1%

NC(=S)c1cn(C2OC(CO)C(O)C2O)c2ncnc(N)c12 (stereo unspecified)
active: NCI/ADR-RES ovarian -25.8% | T-47D breast -16.9% | BT-549 breast -43.1% | MDA-MB-435 melanoma -40.5% | SW-620 colon -27.6% | MCF7 breast 2.36% | HCT-116 colon -16.3% | HCC-2998 colon -44.8% | KM12 colon -14.9%

Clc1cccc(NCOOC2(OOCNc3cccc(Cl)c3)CCCCC2)c1
inactive: NCI/ADR-RES ovarian 36.8% | T-47D breast 62% | BT-549 breast 78% | MDA-MB-435 melanoma 78.7% | SW-620 colon 98.8% | MCF7 breast 65.3% | HCT-116 colon 61.2% | HCC-2998 colon 95.4% | KM12 colon 51.4%

O=C(CC1(O)C(=O)Nc2ccccc21)c1ccc(C(=O)NCC2CCC3(CC2)OOC2(CCCCC2)OO3)cc1 (stereo unspecified)
inactive: NCI/ADR-RES ovarian 86.9% | T-47D breast 31.8% | BT-549 breast 80.1% | MDA-MB-435 melanoma 81.6% | SW-620 colon 86.4% | MCF7 breast 62.9% | HCT-116 colon 65.9% | HCC-2998 colon 106% | KM12 colon 77.4%

COc1cc2c(cc1OCCCCn1c(-c3cccs3)nc3ccccc31)N=C[C@@H]1CCCN1C2=O
active: T-47D breast 5.95% | BT-549 breast -55.6% | MDA-MB-435 melanoma -78.8% | SW-620 colon 2.49% | MCF7 breast -15.2% | HCT-116 colon 8.65% | HCC-2998 colon 0.698% | KM12 colon 0.0109%
inactive: NCI/ADR-RES ovarian 36.5%

O=C1CNC(c2ccccc2)c2cc(Cl)ccc2N1 (stereo unspecified)
inactive: NCI/ADR-RES ovarian 100% | T-47D breast 88.4% | BT-549 breast 122% | MDA-MB-435 melanoma 108% | SW-620 colon 97.2% | MCF7 breast 97.8% | HCT-116 colon 97% | HCC-2998 colon 106% | KM12 colon 91.2%

C[n+]1c(/C=C/c2ccc(N(CCCl)CCCl)cc2)sc2ccccc21
inactive: NCI/ADR-RES ovarian 102% | T-47D breast 16.8% | BT-549 breast 64.3% | MDA-MB-435 melanoma 76.1% | SW-620 colon 23.1% | MCF7 breast 27.3% | HCT-116 colon 48.4% | HCC-2998 colon 84.4% | KM12 colon 74.8%

CC(=O)O[C@@H]1CC[C@]2(C)[C@H]3CC[C@]4(C)C(=O)CC[C@H]4[C@@H]3C[C@@H]3SC(N)=N[C@@]32C1
active: MDA-MB-435 melanoma 2.34%
inactive: NCI/ADR-RES ovarian 44% | T-47D breast 65.8% | BT-549 breast 45.2% | SW-620 colon 44.1% | MCF7 breast 32.6% | HCT-116 colon 32.7% | HCC-2998 colon 82.1% | KM12 colon 33.1%

Cn1cc(C=O)c2nccnc21
inactive: NCI/ADR-RES ovarian 105% | T-47D breast 104% | BT-549 breast 151% | MDA-MB-435 melanoma 106% | SW-620 colon 110% | MCF7 breast 91.4% | HCT-116 colon 116% | HCC-2998 colon 109% | KM12 colon 119%
